# Measured potencies and affinities stand elsewhere. Calls of active or inactive are those of the source.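 How the source made its calls: active means compounds lowering cell ATP signal with a fitted half-effect dose at most twice the top valid dose; inconclusive means flat curve with 30 to 70% signal loss, or bad fit; inactive means wrong direction, flat within 30%, or weaker than limit.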
# Experiment: viability loss in HEK293 kidney cells – cell-based, cherry-picks, set 5, cytotoxicity control, dose response (AID 1053117);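 further: more negative means greater loss of ATP signal and more cytotoxicity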
# Details: HEK293T viability, CellTiter-Glo ATP luminescence, 72 h; series mostly up to 26 µM
row,SMILES,outcome
1,O=C(NCc1ccccc1)c1ccc(-c2cn[nH]c2)c2ccoc12,inactive
2,Cc1ccc(S(=O)(=O)N2CC[C@@H]3[C@H]2c2cc(-c4cccc(C(=O)N(C)C)c4)ccc2N[C@@H]3CO)cc1,inactive
3,OC(CNC1CCCc2ccccc21)COc1c(Cl)cccc1Cl (stereo not drawn),inactive
4,C[C@H](O)C#Cc1ccc2c(c1)O[C@@H](CN(C)C)[C@H](C)CN([C@H](C)CO)S2(=O)=O,inactive
5,CCc1nc2c(OCCc3cccc(OC)c3)cccn2c1N(C)C(=O)c1ccc(C)cc1,inactive
6,C[C@@H]1CN([C@H](C)CO)C(=O)c2cc(NC(=O)CCCN(C)C)ccc2O[C@H]1CN(C)Cc1ccc(-c2ccccc2)cc1,inactive
7,CN1c2ccc(-c3ccccc3)cc2[C@@H]2[C@@H](CCN2C(=O)CN2CCOCC2)[C@H]1CO,inactive
8,COc1cccc(-c2ccc3c(c2)[C@@H]2[C@@H](CCN2S(=O)(=O)c2cccc(OC)c2)[C@@H](CO)N3)c1,inactive
9,C[C@@H]1CN([C@H](C)CO)C(=O)c2cc(-c3ccccc3)cnc2O[C@H]1CN(C)C(=O)c1cccc(F)c1,inactive
10,C[C@@H](O)C#Cc1ccc2c(c1)O[C@@H](CN(C)C)[C@@H](C)CN([C@@H](C)CO)S2(=O)=O,inactive
11,Cc1cc(C)n2ncc(C(=O)NCc3ccc(Cl)cc3)c2n1,inactive
12,COC(=O)C[C@@H]1CC[C@H]2[C@H](COc3ccc(NC(=O)Cc4cccs4)cc3C(=O)N2C)O1,inactive
13,Cc1cccc(N2CCN(S(=O)(=O)c3cn(C)cn3)CC2)c1C,inactive
14,N#C[C@@H]1[C@@H](c2ccccc2C2=CCCCC2)[C@H](CO)N1S(=O)(=O)c1ccccc1,inactive
15,CN(C)C(=O)c1ccc(-c2ccc3c(c2)[C@@H]2[C@@H](CCN2C(=O)c2ccc(F)cc2)[C@@H](CO)N3C)cc1,inactive
16,O=C(c1cccnc1)N1C[C@H]2[C@@H](c3ccccc31)[C@H](CO)N2CC1CCCC1,inactive
17,C[C@H]1CN([C@@H](C)CO)C(=O)c2cc(NC(=O)CCCN(C)C)ccc2O[C@@H]1CN(C)Cc1ccc(-c2ccccc2)cc1,inactive

row,SMILES,outcome
1,C[C@@H]1CN([C@H](C)CO)C(=O)c2cc(-c3ccccc3)cnc2O[C@@H]1CN(C)C(=O)c1cccc(F)c1,inactive
2,Cc1ccn2cc(-c3ccc(NC(=O)c4ccco4)cc3)nc2c1,inactive
3,C[C@H](O)C#Cc1ccc2c(c1)O[C@H](CN(C)C)[C@@H](C)CN([C@H](C)CO)S2(=O)=O,inactive
4,Cc1ccccc1S(=O)(=O)N1CC[C@H]2[C@H](CO)Nc3ccc(-c4ccc(C#N)cc4)cc3[C@H]21,inactive
5,CCOC(=O)c1nnn(-c2ccc(OC)cc2)c1N,inactive
6,N#C[C@H]1[C@H](c2ccccc2C2=CCCCC2)[C@H](CO)N1S(=O)(=O)c1ccccc1,inactive
7,O=C(CN1CCCC1)Nc1ccc(Oc2ccc(NC(=O)CN3CCCC3)cc2)cc1,inactive
8,CC(=O)Nc1cccc(-c2ccnc3c2CC(C)(C(=O)Nc2cccc(C(F)(F)F)c2)O3)c1 (stereo not drawn),inactive
9,NC(=O)C1=C[C@H](c2coc3ccccc3c2=O)C[C@H](OCCCCO)O1,inactive
10,Cc1ccc(NC(=O)COC(=O)c2cc(Cl)ccc2[N+](=O)[O-])c(C)c1,inactive
11,COCC(=O)Nc1ccc2c(c1)C(=O)N(C)[C@H]1CC[C@@H](CC(=O)NCc3ccccc3Cl)O[C@H]1CO2,inactive
12,CO[C@@H]1CN(C)C(=O)c2ccc(NC(=O)c3ccc(-c4ccccc4)cc3)cc2OC[C@@H](C)NC[C@@H]1C,inactive
13,O=C(CSc1nc2ncc(Cl)cc2[nH]1)c1c[nH]c2ccccc12,inactive
14,O=C(c1cccnc1)N1C[C@H]2[C@@H](c3ccccc31)[C@@H](CO)N2CC1CCCC1,inactive
15,Cc1ccc(S(=O)(=O)N2CC[C@@H]3[C@@H](CO)Nc4ccc(-c5cccc(C(=O)N(C)C)c5)cc4[C@@H]32)cc1,inactive
16,CO[C@H]1CN(C)C(=O)c2cc(NC(C)=O)ccc2OC[C@@H](C)N(C(=O)CN2CCOCC2)C[C@H]1C,inactive
